Here are results for one sequence from paper PMC7862700, “An all-to-all approach to the identification of sequence-specific readers for epigenetic DNA modifications on cytosine”.

Assay in all cases: DAPPL (digital affinity profiling via proximity ligation, sequencing); 10 mM Tris-HCl pH 7.5, 50 mM NaCl, 1 mM DTT, 4% glycerol, room temperature, 30 min; GST-TFs on glutathione beads, 16-mer random dsDNA library, 0.1% formaldehyde crosslink after washing; high values mean tight binding
Test [1] addresses T1, FEV (Homo sapiens, UniProt Q99581 1-238).
T1 sequence: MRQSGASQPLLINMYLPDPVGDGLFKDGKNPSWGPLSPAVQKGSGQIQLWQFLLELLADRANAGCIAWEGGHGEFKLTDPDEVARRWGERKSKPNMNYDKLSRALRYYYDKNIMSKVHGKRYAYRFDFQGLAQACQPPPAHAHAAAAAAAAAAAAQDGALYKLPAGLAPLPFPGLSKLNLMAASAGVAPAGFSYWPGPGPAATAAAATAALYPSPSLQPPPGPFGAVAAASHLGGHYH
The conditions noted are these: protein: recombinant; tags: N-terminal GST; dsDNA, one strand shown. In outline: (§1)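 Human transcription factors carrying a GST fusion were produced in yeast, bound to glutathione beads, tagged with DNA barcodes and pooled together with a tag-only sample. Each pool was held with 200 nmole of a random double-stranded 16-mer DNA library in Tris/NaCl/DTT/glycerol buffer for 30 min at room temperature, then washed, crosslinked in 0.1% formaldehyde, proximity-ligated with BsaI/T4 ligase (1 h, 37 °C), PCR-amplified and sequenced on an Illumina NextSeq500. Binding signal is the read frequency of each hexamer for a given factor divided by its frequency in the tag-only sample.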

Test [2] concerns the target ETV5 (Homo sapiens, UniProt P41161 1-510). The conditions noted are these: protein: recombinant; tags: N-terminal GST; dsDNA, one strand shown. In outline:
as §1

Test [3] deals with HSF1 (Homo sapiens, UniProt Q00613 1-529). The conditions noted are these: protein: recombinant; tags: N-terminal GST; chain copies: 3; dsDNA, one strand shown. The essentials:
as §1

For test [4], the target named is T2, SPIC (Homo sapiens, UniProt Q8N5J4 1-248).
T2 sequence: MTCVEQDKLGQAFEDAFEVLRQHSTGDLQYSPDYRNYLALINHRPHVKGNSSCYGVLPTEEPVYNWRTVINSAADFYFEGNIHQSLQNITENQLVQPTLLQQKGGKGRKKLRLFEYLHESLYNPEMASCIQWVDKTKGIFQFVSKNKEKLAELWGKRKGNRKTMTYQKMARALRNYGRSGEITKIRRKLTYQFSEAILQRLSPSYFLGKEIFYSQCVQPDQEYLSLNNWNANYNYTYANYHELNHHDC
The conditions noted are these: protein: recombinant; tags: N-terminal GST; dsDNA, one strand shown. The essentials:
as §1

Test [5] deals with ELF4 (Homo sapiens, UniProt Q99607 1-663). The conditions noted are these: protein: recombinant; tags: N-terminal GST; dsDNA, one strand shown. The essentials: as §1
ELF4, sequence (Q99607 whole entry): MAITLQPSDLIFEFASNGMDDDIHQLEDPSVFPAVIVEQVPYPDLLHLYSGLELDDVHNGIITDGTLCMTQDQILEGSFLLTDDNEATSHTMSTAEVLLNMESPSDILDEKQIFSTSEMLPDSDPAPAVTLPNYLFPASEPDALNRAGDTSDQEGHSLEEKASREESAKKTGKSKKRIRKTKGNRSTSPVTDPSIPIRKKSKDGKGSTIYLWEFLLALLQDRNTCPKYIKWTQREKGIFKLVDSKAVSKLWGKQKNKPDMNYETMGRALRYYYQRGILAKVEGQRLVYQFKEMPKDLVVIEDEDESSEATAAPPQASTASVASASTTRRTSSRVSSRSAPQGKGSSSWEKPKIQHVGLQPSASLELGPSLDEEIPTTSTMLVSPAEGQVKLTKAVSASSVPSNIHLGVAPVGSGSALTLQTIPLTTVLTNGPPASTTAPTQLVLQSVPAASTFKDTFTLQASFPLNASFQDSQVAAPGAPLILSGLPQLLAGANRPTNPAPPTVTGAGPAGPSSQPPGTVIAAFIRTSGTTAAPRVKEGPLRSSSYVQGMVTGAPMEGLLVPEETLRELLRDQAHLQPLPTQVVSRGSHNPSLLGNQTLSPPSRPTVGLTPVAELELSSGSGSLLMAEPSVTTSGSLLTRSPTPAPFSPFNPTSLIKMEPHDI
For test [6], the target named is T3, ELK4 (Homo sapiens, UniProt P28324-2 1-405).
T3 sequence: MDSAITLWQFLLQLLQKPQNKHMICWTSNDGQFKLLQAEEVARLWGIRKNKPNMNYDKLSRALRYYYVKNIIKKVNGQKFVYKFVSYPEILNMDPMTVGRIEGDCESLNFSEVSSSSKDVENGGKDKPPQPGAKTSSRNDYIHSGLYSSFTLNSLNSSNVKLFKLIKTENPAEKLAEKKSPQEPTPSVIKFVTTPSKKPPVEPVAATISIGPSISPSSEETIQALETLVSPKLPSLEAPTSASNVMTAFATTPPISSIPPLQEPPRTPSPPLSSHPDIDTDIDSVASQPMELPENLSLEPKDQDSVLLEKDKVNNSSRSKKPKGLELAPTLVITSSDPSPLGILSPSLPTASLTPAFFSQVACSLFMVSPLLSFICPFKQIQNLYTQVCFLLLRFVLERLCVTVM
The conditions noted are these: protein: recombinant; tags: N-terminal GST; dsDNA, one strand shown. The essentials:
as §1

The target in test [7] is T4, ETV2 (Homo sapiens, UniProt O00321 1-342).
T4 sequence: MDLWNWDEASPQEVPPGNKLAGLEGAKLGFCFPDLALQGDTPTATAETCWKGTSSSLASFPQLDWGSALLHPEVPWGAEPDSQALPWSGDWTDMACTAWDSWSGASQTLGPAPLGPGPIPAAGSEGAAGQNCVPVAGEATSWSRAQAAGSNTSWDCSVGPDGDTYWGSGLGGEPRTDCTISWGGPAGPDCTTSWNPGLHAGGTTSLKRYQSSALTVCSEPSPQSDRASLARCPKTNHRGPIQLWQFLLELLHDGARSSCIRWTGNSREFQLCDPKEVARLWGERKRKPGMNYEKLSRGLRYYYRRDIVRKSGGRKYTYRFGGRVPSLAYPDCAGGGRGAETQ
The conditions noted are these: protein: recombinant; tags: N-terminal GST; dsDNA, one strand shown. In outline: as §1

In test [8] the target is T5, ELF3 (Homo sapiens, UniProt P78545 1-371).
T5 sequence: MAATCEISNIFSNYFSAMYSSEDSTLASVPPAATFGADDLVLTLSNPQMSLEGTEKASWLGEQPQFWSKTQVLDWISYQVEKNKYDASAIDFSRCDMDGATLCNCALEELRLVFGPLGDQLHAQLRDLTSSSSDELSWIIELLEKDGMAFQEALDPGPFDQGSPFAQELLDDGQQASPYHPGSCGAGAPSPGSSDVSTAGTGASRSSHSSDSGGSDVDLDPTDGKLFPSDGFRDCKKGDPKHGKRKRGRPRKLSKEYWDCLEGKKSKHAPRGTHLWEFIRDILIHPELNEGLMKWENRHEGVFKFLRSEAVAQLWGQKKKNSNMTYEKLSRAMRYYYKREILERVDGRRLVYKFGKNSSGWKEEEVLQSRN
The conditions noted are these: protein: recombinant; tags: N-terminal GST; dsDNA, one strand shown. The essentials:
as §1

In test [9] the target is CRX (Homo sapiens, UniProt O43186 1-299). The conditions noted are these: protein: recombinant; tags: N-terminal GST; dsDNA, one strand shown. The essentials: as §1
CRX, sequence (O43186 whole entry): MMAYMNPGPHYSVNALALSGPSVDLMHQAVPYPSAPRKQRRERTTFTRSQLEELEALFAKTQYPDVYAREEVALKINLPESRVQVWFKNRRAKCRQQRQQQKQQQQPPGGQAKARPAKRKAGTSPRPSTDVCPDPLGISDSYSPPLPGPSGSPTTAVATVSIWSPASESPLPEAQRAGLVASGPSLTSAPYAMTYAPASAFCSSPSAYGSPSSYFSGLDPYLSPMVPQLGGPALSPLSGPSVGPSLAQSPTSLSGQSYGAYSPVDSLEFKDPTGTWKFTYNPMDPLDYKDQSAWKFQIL
Test [10] concerns the target ETV1 (Homo sapiens, UniProt P50549 1-477). The conditions noted are these: protein: recombinant; tags: N-terminal GST; dsDNA, one strand shown. The essentials: as §1
For test [11], the target named is T6, ERF (Homo sapiens, UniProt P50548 1-548).
T6 sequence: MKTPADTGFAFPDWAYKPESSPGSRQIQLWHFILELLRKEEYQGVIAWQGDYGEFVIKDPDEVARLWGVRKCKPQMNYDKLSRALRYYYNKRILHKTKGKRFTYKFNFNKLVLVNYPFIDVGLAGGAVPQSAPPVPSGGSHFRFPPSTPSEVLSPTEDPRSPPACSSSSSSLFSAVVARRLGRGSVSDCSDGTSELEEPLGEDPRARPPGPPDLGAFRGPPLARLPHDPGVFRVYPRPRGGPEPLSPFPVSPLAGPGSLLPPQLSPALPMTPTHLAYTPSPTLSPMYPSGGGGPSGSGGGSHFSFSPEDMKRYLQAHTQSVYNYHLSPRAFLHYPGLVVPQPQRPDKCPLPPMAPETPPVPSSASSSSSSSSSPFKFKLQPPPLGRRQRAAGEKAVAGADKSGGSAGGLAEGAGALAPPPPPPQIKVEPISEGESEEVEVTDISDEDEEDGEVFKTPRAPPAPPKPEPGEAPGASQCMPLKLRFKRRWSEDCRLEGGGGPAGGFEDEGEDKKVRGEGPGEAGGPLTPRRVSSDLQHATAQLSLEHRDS
The conditions noted are these: protein: recombinant; tags: N-terminal GST; dsDNA, one strand shown. The essentials:
as §1

The target in test [12] is T7, ETV3L (Homo sapiens, UniProt Q6ZN32 1-361).
T7 sequence: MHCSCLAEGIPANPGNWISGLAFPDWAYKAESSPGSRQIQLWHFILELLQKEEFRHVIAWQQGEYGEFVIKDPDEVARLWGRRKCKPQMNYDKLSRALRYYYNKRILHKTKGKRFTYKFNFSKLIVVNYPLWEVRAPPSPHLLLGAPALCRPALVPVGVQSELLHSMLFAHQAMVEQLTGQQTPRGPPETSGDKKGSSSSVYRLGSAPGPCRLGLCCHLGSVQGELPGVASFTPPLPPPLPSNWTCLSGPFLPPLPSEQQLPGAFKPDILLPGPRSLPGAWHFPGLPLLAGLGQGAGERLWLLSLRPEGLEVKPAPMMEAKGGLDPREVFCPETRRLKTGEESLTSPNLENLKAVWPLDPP
The conditions noted are these: protein: recombinant; tags: N-terminal GST; dsDNA, one strand shown. The essentials:
as §1

The target of test [13] is T8, ETS2 (Homo sapiens, UniProt P15036 1-469).
T8 sequence: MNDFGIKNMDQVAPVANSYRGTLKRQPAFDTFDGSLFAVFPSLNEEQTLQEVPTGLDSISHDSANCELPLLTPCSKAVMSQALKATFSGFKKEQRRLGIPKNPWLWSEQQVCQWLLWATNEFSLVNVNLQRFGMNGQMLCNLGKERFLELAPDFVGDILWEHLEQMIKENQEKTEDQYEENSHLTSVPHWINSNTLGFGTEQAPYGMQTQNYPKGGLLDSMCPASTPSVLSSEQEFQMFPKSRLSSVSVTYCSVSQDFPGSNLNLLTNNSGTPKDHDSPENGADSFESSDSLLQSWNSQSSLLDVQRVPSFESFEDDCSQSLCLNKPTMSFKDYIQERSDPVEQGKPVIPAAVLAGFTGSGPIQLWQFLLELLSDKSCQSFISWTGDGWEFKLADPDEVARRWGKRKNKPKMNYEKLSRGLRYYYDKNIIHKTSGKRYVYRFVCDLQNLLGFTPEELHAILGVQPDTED
The conditions noted are these: protein: recombinant; tags: N-terminal GST; dsDNA, one strand shown. In outline: as §1

Test [14] concerns the target T9, SPDEF (Homo sapiens, UniProt O95238 1-335).
T9 sequence: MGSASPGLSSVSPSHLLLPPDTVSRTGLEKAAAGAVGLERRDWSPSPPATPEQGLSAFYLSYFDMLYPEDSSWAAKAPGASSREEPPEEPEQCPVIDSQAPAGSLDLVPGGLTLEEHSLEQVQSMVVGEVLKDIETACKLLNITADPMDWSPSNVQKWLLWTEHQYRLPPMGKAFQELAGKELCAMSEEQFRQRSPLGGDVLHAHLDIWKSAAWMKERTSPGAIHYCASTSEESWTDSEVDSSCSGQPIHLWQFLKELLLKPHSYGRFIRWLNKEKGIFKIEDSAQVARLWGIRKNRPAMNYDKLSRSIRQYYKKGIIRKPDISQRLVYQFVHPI
The conditions noted are these: protein: recombinant; tags: N-terminal GST; dsDNA, one strand shown. In outline: as §1

Test [15] addresses T10, ETV7 (Homo sapiens, UniProt Q9Y603 1-341).
T10 sequence: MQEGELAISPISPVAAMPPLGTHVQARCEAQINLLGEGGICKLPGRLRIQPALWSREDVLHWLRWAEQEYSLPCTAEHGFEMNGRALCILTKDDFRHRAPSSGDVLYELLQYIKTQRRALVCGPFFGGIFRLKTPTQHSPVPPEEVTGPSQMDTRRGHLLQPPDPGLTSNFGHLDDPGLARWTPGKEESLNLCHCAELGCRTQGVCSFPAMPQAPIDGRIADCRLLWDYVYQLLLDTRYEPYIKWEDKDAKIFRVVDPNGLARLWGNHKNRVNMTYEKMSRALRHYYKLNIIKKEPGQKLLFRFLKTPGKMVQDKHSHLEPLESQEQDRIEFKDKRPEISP
The conditions noted are these: protein: recombinant; tags: N-terminal GST; dsDNA, one strand shown. In outline: as §1

Test [16] deals with T11, ELF5 (Homo sapiens, UniProt Q9UKW6-2 1-255).
T11 sequence: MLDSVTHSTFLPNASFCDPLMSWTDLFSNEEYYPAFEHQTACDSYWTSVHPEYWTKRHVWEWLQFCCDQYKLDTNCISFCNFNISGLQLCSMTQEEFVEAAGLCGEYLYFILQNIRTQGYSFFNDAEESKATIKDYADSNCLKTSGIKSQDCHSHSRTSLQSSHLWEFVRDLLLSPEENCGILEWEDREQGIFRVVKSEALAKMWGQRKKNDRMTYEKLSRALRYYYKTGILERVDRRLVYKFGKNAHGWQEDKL
The conditions noted are these: protein: recombinant; tags: N-terminal GST; dsDNA, one strand shown. In outline:
as §1

For test [17], the target named is T12, ETV3 (Homo sapiens, UniProt P41162-2 1-143).
T12 sequence: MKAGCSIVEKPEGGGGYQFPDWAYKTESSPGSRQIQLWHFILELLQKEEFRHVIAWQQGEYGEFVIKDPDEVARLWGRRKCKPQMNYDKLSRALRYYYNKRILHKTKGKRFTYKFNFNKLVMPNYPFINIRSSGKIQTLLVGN
The conditions noted are these: protein: recombinant; tags: N-terminal GST; dsDNA, one strand shown. The essentials: as §1

The target of test [18] is ETV6 (Homo sapiens, UniProt P41212 1-452). The conditions noted are these: protein: recombinant; tags: N-terminal GST; dsDNA, one strand shown. The essentials: as §1
ETV6, sequence (P41212 whole entry): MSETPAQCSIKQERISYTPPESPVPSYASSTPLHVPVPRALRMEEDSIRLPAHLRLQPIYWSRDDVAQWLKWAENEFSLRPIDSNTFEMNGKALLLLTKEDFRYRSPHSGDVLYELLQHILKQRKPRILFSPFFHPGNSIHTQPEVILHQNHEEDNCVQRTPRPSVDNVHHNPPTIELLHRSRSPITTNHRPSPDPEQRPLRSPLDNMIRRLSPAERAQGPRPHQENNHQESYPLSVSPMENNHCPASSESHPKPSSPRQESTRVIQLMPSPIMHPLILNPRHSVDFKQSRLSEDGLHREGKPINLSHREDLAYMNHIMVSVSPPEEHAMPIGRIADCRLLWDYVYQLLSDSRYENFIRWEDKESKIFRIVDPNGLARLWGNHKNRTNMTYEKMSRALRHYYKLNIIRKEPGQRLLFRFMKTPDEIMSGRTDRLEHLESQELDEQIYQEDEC

ETV5, sequence (P41161 whole entry): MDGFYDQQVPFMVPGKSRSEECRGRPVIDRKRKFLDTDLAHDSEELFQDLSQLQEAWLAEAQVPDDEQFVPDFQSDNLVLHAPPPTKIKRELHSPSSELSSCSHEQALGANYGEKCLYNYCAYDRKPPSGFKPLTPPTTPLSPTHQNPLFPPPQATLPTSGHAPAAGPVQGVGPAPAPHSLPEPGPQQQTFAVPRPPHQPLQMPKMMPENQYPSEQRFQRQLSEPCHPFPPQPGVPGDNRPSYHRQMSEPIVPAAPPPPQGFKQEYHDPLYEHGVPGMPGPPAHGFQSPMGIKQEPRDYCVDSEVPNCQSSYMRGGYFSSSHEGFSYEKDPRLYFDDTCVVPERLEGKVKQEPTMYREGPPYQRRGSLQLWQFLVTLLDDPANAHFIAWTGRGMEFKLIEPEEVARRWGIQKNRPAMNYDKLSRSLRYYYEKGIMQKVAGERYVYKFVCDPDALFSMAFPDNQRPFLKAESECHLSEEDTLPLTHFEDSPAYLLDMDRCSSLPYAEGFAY
ETV1, sequence (P50549 whole entry): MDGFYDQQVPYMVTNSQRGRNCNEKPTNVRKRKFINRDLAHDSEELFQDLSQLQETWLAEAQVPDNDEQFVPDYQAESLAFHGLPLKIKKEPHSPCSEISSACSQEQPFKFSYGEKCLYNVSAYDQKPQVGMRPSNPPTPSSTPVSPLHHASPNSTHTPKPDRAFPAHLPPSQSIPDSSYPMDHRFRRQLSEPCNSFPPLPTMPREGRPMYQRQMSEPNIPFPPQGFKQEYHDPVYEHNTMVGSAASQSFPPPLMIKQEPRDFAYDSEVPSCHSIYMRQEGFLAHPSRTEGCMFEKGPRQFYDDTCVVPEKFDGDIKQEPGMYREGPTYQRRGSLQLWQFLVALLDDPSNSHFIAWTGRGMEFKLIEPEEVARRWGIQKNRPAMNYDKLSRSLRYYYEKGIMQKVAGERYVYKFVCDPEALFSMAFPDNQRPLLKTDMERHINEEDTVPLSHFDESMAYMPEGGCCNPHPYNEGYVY
HSF1, sequence (Q00613 whole entry): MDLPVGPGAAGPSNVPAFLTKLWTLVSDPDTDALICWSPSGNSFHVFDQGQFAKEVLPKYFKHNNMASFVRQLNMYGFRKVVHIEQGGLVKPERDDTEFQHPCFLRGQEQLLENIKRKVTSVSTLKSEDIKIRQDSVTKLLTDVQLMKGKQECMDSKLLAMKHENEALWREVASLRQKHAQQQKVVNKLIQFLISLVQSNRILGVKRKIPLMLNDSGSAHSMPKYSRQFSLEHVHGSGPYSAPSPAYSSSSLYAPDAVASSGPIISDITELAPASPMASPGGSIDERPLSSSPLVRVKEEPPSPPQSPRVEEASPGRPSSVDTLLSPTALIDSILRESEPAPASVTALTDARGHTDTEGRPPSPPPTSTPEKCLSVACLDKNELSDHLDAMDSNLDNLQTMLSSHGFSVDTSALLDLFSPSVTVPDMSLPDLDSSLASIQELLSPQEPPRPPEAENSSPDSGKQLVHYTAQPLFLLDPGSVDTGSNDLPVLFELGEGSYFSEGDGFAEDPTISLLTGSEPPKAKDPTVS

For the sequence ATTCAT, the binding signal in test [1] was 1.11 fold enrichment (6-mer frequency, TF over GST control); in [2], 1.21 fold enrichment (6-mer frequency, TF over GST control); in [3], 1.12 fold enrichment (6-mer frequency, TF over GST control); in [4] it was 1.24 fold enrichment (6-mer frequency, TF over GST control); in test [5] it was 1.17 fold enrichment (6-mer frequency, TF over GST control); in test [6], 1.18 fold enrichment (6-mer frequency, TF over GST control). For the same sequence, the binding signal is 1.15 fold enrichment (6-mer frequency, TF over GST control) in [7]; 1.22 fold enrichment (6-mer frequency, TF over GST control) in test [8]; 1.16 fold enrichment (6-mer frequency, TF over GST control) in test [9]; 1.18 fold enrichment (6-mer frequency, TF over GST control) in test [10]; 1.14 fold enrichment (6-mer frequency, TF over GST control) in test [11]; 1.27 fold enrichment (6-mer frequency, TF over GST control) in [12]. For the same sequence, the binding signal in [13] was 1.13 fold enrichment (6-mer frequency, TF over GST control); in test [14] it was 1.07 fold enrichment (6-mer frequency, TF over GST control); in [15], 1.18 fold enrichment (6-mer frequency, TF over GST control); in [16], 1.1 fold enrichment (6-mer frequency, TF over GST control); in test [17], 1.19 fold enrichment (6-mer frequency, TF over GST control); in test [18], 1.11 fold enrichment (6-mer frequency, TF over GST control).
